Results: the supplement of paper PMC10849652
Targets with a hit are over-represented here; the source holds about 7,900 in all. About 0.6% of all pairs of compound and target were hits.

Compound: c1cn2cc(-c3ccc4cn[nH]c4c3)nc(Nc3ccc(N4CCOCC4)cc3)c2n1 [entospletinib]
Assay: log2 fold change, soluble protein after heating vs DMSO (PISA); higher = thermal stabilisation; K562 cells, 10 uM, 30 min; active = over 0.2 and 3.5 SD of the protein, either way, in both replicates (recomputed)
Procedure, shortened: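 K562 cells at 2×10^6 cells/mL were exposed to 10 μM compound for 30 min, then aliquots were heated for 3 min across 48°C-58°C, pooled, and extracted in PBS containing 0.5% NP-40 at 4°C. The supernatant after 21,000xg for 90 min was taken as soluble protein and measured by TMTpro 16plex LC-MS/MS with channel sums equalised. Thermal stability is reported relative to control samples, with values from duplicates. Fold changes are given on a log2 scale.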

Chain of UniProt Q9H0B6 (Q9H0B6 whole entry, looked up): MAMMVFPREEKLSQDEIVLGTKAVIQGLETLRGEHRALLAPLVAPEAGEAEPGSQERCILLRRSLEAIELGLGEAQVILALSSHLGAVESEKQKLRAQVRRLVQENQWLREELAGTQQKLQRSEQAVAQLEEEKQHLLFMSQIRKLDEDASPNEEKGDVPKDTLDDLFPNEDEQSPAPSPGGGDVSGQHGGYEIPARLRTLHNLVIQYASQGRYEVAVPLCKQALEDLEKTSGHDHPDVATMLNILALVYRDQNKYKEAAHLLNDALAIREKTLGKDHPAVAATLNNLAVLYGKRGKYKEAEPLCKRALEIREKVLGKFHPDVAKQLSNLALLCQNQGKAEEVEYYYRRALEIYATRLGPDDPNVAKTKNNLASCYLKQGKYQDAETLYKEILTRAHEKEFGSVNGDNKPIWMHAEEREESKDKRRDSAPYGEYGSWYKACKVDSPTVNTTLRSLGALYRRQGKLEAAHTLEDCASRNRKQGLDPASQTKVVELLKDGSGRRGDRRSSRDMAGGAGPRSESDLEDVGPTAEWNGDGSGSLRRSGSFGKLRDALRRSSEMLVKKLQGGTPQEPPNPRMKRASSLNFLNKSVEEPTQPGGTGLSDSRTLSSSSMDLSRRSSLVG
Chain of UniProt Q7L590 (Q7L590 whole entry, looked up): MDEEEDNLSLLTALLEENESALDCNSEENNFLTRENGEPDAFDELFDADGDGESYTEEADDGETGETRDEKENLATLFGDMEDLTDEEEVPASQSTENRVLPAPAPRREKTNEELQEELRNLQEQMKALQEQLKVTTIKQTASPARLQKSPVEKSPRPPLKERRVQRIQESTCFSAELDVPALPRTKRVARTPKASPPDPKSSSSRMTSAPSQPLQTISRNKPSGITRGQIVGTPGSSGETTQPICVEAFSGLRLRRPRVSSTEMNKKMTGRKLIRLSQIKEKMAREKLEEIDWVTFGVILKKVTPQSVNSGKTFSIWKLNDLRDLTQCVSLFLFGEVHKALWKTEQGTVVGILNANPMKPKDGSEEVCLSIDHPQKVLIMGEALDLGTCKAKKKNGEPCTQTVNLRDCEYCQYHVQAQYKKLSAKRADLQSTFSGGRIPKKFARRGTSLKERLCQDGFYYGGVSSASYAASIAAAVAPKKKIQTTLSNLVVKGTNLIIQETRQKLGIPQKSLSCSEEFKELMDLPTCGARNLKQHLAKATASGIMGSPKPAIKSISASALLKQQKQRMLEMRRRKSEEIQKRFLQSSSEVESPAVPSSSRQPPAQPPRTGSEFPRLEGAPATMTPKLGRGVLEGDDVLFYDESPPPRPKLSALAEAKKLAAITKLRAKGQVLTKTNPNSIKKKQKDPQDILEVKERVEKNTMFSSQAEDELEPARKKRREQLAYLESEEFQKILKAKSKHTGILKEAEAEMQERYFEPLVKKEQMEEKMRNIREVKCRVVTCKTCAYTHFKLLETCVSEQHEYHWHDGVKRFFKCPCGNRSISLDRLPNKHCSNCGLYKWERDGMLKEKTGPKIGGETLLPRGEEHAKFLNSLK
Chain of UniProt Q9NVH2 (Q9NVH2 whole entry, looked up): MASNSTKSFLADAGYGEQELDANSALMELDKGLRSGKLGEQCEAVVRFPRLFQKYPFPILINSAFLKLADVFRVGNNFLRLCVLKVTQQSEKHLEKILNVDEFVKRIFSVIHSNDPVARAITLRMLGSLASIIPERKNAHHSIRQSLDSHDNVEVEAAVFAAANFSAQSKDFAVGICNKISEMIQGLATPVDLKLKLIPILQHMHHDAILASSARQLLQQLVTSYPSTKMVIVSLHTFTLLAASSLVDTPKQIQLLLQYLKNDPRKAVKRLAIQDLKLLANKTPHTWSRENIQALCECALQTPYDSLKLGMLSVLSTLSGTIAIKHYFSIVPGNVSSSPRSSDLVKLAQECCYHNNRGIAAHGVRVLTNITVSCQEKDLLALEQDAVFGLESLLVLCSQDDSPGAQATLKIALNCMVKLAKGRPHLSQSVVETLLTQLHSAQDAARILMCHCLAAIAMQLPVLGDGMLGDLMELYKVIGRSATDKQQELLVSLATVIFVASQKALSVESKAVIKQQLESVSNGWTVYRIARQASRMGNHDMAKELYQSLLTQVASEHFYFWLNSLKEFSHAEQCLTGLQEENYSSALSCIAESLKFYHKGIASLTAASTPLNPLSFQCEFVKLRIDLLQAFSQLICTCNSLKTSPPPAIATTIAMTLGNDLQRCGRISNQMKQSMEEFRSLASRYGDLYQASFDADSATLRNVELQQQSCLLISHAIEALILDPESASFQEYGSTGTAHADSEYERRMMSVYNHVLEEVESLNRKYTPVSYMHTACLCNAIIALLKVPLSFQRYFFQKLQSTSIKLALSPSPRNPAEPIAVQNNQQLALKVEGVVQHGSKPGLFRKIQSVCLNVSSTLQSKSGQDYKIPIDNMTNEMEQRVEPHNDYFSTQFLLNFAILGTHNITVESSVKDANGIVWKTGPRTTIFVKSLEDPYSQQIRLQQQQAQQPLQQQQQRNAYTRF
Chain of UniProt Q14624 (Q14624 whole entry, looked up): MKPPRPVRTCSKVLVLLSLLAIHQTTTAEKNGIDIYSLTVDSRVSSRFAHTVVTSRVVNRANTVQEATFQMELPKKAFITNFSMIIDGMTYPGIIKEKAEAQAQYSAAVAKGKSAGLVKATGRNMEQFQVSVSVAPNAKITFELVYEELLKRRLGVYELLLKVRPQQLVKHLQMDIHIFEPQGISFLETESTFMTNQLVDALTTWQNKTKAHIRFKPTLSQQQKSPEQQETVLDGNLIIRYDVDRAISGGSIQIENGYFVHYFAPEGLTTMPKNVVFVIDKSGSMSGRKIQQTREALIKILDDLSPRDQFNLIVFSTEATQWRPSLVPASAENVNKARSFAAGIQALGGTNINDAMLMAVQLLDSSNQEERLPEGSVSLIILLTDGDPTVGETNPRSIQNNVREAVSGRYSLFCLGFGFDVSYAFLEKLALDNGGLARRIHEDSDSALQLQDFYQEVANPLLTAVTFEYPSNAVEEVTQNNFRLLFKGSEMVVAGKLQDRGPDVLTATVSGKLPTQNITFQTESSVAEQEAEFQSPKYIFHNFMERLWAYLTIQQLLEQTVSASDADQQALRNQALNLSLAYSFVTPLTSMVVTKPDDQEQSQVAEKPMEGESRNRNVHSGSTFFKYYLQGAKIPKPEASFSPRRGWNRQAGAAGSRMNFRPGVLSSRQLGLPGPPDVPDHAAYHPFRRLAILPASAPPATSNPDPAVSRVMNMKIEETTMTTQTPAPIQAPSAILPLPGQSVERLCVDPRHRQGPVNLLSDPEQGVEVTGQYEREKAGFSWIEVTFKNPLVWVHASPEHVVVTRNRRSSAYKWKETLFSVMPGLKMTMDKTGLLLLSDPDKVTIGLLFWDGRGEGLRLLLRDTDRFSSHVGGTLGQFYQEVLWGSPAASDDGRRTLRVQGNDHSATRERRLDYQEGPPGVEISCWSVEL
Chain of UniProt P43362 (P43362 whole entry, looked up): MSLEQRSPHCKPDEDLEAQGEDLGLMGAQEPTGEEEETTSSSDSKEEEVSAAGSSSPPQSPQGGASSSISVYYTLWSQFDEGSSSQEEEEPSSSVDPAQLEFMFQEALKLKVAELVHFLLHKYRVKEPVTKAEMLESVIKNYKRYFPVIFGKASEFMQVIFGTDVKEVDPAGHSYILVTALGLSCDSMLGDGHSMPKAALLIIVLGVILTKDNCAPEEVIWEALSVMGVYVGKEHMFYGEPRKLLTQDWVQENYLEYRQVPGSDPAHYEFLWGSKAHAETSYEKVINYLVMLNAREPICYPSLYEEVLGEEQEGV
Chain of UniProt A8MWY0 (A8MWY0 whole entry, looked up): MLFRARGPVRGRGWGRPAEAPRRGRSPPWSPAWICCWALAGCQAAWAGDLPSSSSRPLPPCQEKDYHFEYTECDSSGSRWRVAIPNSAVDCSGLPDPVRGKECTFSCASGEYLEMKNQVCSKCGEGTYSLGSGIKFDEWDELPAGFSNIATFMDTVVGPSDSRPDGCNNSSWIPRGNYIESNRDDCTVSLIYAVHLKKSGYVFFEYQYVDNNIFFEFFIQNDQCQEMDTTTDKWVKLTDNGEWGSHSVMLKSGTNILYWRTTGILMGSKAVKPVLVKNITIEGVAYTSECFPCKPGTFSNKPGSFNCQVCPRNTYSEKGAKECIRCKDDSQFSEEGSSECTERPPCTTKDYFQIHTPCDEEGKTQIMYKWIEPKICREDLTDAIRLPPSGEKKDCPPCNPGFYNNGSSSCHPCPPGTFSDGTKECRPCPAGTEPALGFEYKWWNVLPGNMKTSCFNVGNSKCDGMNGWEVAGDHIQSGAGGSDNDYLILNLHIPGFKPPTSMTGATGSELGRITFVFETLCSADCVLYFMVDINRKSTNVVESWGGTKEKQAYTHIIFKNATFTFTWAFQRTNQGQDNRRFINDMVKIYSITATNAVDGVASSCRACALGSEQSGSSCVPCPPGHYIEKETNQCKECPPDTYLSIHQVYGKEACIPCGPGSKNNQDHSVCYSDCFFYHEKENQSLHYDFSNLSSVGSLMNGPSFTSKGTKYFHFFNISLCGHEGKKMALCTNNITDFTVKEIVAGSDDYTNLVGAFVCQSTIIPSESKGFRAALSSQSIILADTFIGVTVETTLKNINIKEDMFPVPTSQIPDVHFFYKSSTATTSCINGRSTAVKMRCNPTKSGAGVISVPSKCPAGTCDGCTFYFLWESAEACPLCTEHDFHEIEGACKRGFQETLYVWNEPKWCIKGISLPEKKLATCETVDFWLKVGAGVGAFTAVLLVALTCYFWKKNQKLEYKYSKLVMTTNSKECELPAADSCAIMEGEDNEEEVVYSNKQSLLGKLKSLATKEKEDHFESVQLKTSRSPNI
Chain of UniProt Q96G25 (Q96G25 whole entry, looked up): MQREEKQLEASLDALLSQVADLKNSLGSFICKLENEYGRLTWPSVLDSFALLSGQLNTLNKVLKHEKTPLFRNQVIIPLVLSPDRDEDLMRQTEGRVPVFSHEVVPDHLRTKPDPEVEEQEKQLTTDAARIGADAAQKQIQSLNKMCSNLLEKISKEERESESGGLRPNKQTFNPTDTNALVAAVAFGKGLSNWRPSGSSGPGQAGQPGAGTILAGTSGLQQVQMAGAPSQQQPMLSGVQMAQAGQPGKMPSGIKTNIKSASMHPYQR

log2 fold change, inactive:
IL27RA (UniProt Q6UWB1) 0.112
KLC2 (UniProt Q9H0B6) 0.011
KHDC4 (UniProt Q7Z7F0) -0.051
KIAA1324L (UniProt A8MWY0) 0.028
MIEF1 (UniProt L0R8F8) 0.023
KIF11 (UniProt P52732) 0.058
MAP4K2 (UniProt Q12851) 0.128
KPNB1 (UniProt Q14974) 0.078
KLHDC4 (UniProt Q8TBB5) 0.065
IMMT isoform 2 (UniProt Q16891) -0.053
KPNA6 (UniProt O60684) -0.021
MFN2 (UniProt O95140) -0.004
LPGAT1 (UniProt Q92604) -0.069
MGST3 (UniProt O14880) 0.054
ITIH4 (UniProt Q14624) 0.124
KIFBP (UniProt Q96EK5) -0.098
LNPK (UniProt Q9C0E8) 0.01
MCM10 (UniProt Q7L590) -0.04
MCCC2 (UniProt Q9HCC0) -0.002
MDN1 (UniProt Q9NU22) -0.123
INTS7 (UniProt Q9NVH2) -0.005
MICOS13 (UniProt Q5XKP0) 0.049
LEMD2 (UniProt Q8NC56) -0.039
IKZF1 (UniProt Q13422) 0.042
LMBRD2 (UniProt Q68DH5) 0.024
MED8 isoform 2 (UniProt Q96G25) 0.034
MIF (UniProt P14174) 0.111
LGALS8 isoform 2 (UniProt O00214) 0.101
MAGEA9 (UniProt P43362) 0.083
MAP2K3 isoform 3 (UniProt P46734) 0.013
MFN1 (UniProt Q8IWA4) -0.028
ITPRIP (UniProt Q8IWB1) -0.005
KIZ (UniProt Q2M2Z5) -0.105
